Source: PubChem (National Center for Advancing Translational Sciences (NCATS))
IL2 activator – activates IL-2 in a cell-based reporter assay; AID 652025; 0.065% of 360,000 active; activation, % (series mostly up to about 46 µM); IL-2 activation reporter assay, cell-based qHTS; stimulated with anti-CD3/CD4/CD28 beads; in transgenic mouse T cells; in the data active = activation above about 50%; inconclusive = mostly about 30% to 49%; note: 0% is about no effect
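Unstimulated transgenic mouse T cells preincubated 60 min with compound, then stimulated with anti-CD3/anti-CD4-coated beads plus anti-CD28 for 18 h at 37 degrees C. IL-2 response read as EGFP and DsRed fluorescence by plate cytometry.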
Nrf2 activator – activates Nrf2 signaling; 0.31% of 410,000 active; Potency, µM (highest dose often 46.1 µM), without a hit: at the highest dose activation, most hits filed as activators; AID 624171; AREc32 ARE-luciferase reporter (MCF7-derived line), luminescence, 24 h; note: potency is the fitted concentration of half-maximal effect; % of control where 0% means no effect; nearly all actives have a fitted effect of over 65% in size
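Quantitative high-throughput format: AREc32 reporter cells, 1000 per well, received compound by pin transfer and were incubated 24 hr at 37 deg C, 5% CO2, before Steady-Glo luminescence detection.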
A549 tox – counter-screen for Nrf2 inhibitors: cytotoxicity in A549 cells | Potency, µM (top dose mostly 46 µM), without a hit: top-dose activity change, negative = cytotoxicity, hits mostly inhibitors | 0.16% of 390,000 active | A549 ARE-Fluc cells, CellTiter-Fluor viability, 18-24 h | AID 504648; note: potency is the fitted concentration of half-maximal effect; % is set by controls: 0 for no effect and ±100 for the full control effect
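A549 ARE-Fluc cells in 5% FBS OPTI-MEM, 5000 cells/well, rested 2 h then exposed to compounds in concentration-response for 18-24 h at 37 °C. Viability by CellTiter-Fluor fluorescence (Ex 405/Em 525) after 30 min; luciferase luminescence (BugLite, 15 min, RT) read afterwards.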
Nrf2 inh – blocks Nrf2 signaling | A549 ARE-Fluc reporter, luciferase luminescence, 18-24 h | Potency, µM (highest dose often 46 µM), without a hit: at the top dose activity change, negative = inhibition, hits mostly inhibitors | 2.1% of 360,000 active | AID 504444; note: potency is the fitted concentration of half-maximal effect; % is set by controls: 0 for no effect and ±100 for the full control effect; nearly all actives have a fitted effect of over 60% in size
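Quantitative HTS in A549 cells stably bearing an antioxidant response element-firefly luciferase construct. Inhibition of Nrf2-driven transcription was scored by luminescence after 18-24 h of compound exposure at 37 °C.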
* = called active by the depositor; u = inconclusive; x = no result given; [ ] = another dose, or the depositor's remark. Sampled rows, rich in hits. Any-hit rate of the full collection: about 2.3%. Unless noted, calls come from the whole dose curve; as a rule, active = well fitted curve in the direction sought with a large enough effect; inconclusive = small, poorly fitted or top-dose-only effect, or another doubt; inactive = no such curve, though single readings can be large; an effect the other way counts as inactive or inconclusive.

SMILES	IL2 activator	Nrf2 activator	A549 tox	Nrf2 inh
CCCOc1ccc(NC(=O)CC2C(=O)N(c3ccccc3)C(=O)N2Cc2ccc(F)cc2)cc1 (configuration not stated)	x	7.8%	3.0%	21.7%
Cc1ccc(S(=O)(=O)N[C@@H](Cc2ccccc2)C(=O)CCl)cc1	-0.7	6.2%	-10.1%	18.4µM*
C/C(=N/NC(=O)c1cc(-c2cccc([N+](=O)[O-])c2)n[nH]1)c1cccc(O)c1	1.4	1.3%	-0.5%	-41.1%
CCOc1ccccc1CNC(=O)CCn1c(=O)c2cccn2c2ccc(F)cc21	x	-1.3%	4.3%	16.1%
CCC(C(=O)Nc1ccc(C(=O)OC)cc1)n1c(=O)c(-c2ccccc2NC(C)=O)nc2ccccc21 (configuration not stated)	x	0.1%	0.7%	14.1%
COC(=O)C1=C(Nc2ccc(C)cc2)C=C(C)C(C(=O)OC)C1c1ccc(OC)cc1 (configuration not stated)	7.8	-0.6%	x	-25.7%
COc1ccc2nc(SCCOC(=O)Nc3ccc(Cl)cc3)nc(C)c2c1	0.2	0.2%	u	23.1µM*
O=C(CNC(=O)c1ccccc1)OCC(=O)c1ccc2ccccc2c1	x	x	-8.6%	3.4%
CC(=O)ON=C1C=CC(=C(C#N)c2ccccc2)C=C1	-0.8	u	x	x
C=CCC[C@H](Cc1ccc(F)cc1)C(=O)OC[C@@H](Cc1c[nH]c2ccccc12)NC(=O)[C@@H](CC=C)CC(=O)N(CCO)Cc1ccccc1	-0.9	-4.2%	11.6µM*	9.2µM*
O=C(NCCCc1nc2ccccc2n1Cc1ccc(Cl)cc1)c1ccco1	x	10.1%	2.7%	18.6%
O=C1C=C(C#Cc2ccccc2)C[C@@H](c2ccc(F)cc2)C1	-1.4	8.91µM*	x	x
O=C(c1ccccc1)C1OC1C(=O)c1ccccc1 (configuration not stated)	-0.9	12.6µM*	-9.7%	u
Cc1cccc(CNC(=O)Cc2ccc(NC(=O)N3CCCCc4ccccc43)cc2)c1	x	6.7%	-1.2%	u
Cc1cc(N2CCC(C(=O)N3CCN(c4cccc(C)c4C)CC3)CC2)n2ncnc2n1	-1.3	0.1%	10.5%[1.84 µM]	14.6µM*
Cc1ccc(NC(=O)C(=O)NCC2OCCc3ccccc32)cc1 (configuration not stated)	-0.5	0.8%	-4.1%	25.6%
O=C(Nc1cccc(S(=O)(=O)N2CCCC2)c1)c1ccc2c(=O)n3c(nc2c1)CCCCC3	-5.5	-0.2%	-16.8%	11.6µM*
CC(=O)Nc1ccccc1N(CC(O)Cn1c2ccccc2c2ccccc21)S(=O)(=O)c1ccc(C)cc1 (configuration not stated)	-4.2	0.2%	-22.1%	25.9µM*
Cc1cccc(C)c1NC(=O)Cn1c(=O)n(Cc2ccc(C(=O)NCc3ccco3)cc2)c(=O)c2sccc21	x	0.2%	-22.0%	18.4µM*
O=c1cc(N2CCCCC2)c(-c2ccccc2)nn1Cc1c(Cl)cccc1Cl	-3.4	0.3%	u	18.4µM*
CSc1nc(C)cc(Nc2cccc(C(=O)O)c2)n1	x	3.6%	0.6%	8.9%
CN(Cc1ccccc1)C(=O)c1ccc(NC(=O)Cc2cccc(NC(=O)C3CCCN(C(=O)CCc4ccccc4)C3)c2)cc1 (configuration not stated)	-0.6	5.0%	-10.8%	20.6µM*
O=C(COc1ccc(NC(=O)c2cccs2)cc1)c1ccc(F)cc1	-3.2	3.0%	-18.5%	16.4µM*
N#CC1=C(N)Oc2c(ccc3ccccc23)C1c1ccsc1 (configuration not stated)	0.3	8.91µM*	u	u
COc1cc(-c2nc(Cn3nnc(C(=O)Nc4ccc(C)cc4C)c3C)c(C)o2)cc(OC)c1OC	x	-2.6%	9.0%	-11.1%
SMILES	IL2 activator	Nrf2 activator	A549 tox	Nrf2 inh
Cc1sc2ncnc(Sc3ccccc3C(=O)O)c2c1C	2.8	9.7%	-5.6%	u
Clc1cccc(Cc2c(-c3ccccc3)nc3c4ccccc4ccn23)c1	-0.1	5.01µM*	x	x
CC1CN(S(=O)(=O)c2cccc(C(=O)Nc3ccccc3N3CCCCC3)c2)CC(C)O1 (configuration not stated)	-5.5	0.2%	u	16.4µM*
O=C(CCSc1nnc(-c2ccncc2)o1)Nc1cccc(Cl)c1	0.4	3.1%	-4.0%	20.6µM*
Cc1ccnn1CC(=O)N/N=C/c1cccs1	-0.3	-1.9%	4.3%	1.8%
CC(=O)Nc1ccc(NC(=O)CN(C)S(=O)(=O)c2ccc3c(c2)CCC(=O)N3)cc1	0.9	-0.9%	-3.4%	-2.3%
CC(=O)Nc1ccc(S(=O)(=O)NCCSCc2ccccc2Cl)cc1	-4.0	-0.4%	-0.8%	10.3µM*
Cc1nc(N2CCN(C(=O)c3cccs3)CC2)c2c3c(sc2n1)CCCC3	-0.3	0.2%	u	18.4µM*
CCc1cccc(NC(=O)c2ccc(CNS(=O)(=O)c3ccc4c(c3)C(C)(C)C(=O)N4C)cc2)c1	x	-0.9%	-20.9%	16.4µM*
O=c1cnnc(N/N=C/c2c[nH]c3ccccc23)[nH]1	0.0	12.6µM*	-4.5%	u
O=C(Cc1ccc(F)cc1)Nc1nc(-c2ccc(F)c(F)c2)cs1	-0.8	9.0%	-29.1%	23.1µM*
Cc1ccc(NC(=O)Cn2c(=O)n(Cc3nc(-c4ccccc4)no3)c(=O)c3cc4c(cc32)OCO4)cc1F	x	-0.8%	-0.7%	10.8%
Cc1coc2cc3oc(=O)c(CC(=O)NCc4cccc(Cl)c4)c(C)c3cc12	x	2.2%	1.6%	-19.5%
COc1ccccc1CNC(=O)C(=O)NCC(c1cccnc1)N1CCN(c2ccc(F)cc2)CC1 (configuration not stated)	x	0.0%	u	20.6µM*
C=CCn1c2ccccc2c2nnc(SCCCn3c(=O)[nH]c4ccccc43)nc21	0.8	0.1%	-14.2%	13µM*
COCCCNc1nc2ccccc2nc1NS(=O)(=O)c1cc(Cl)ccc1Cl	0.0	2.2%	-19.1%	20.6µM*
C=CCn1c(=O)/c(=C/c2ccsc2)s/c1=C(\C#N)C(=O)NCCN1CCOCC1	60.3*	-0.3%	10.0%	-10.9%
COc1ccc(NC(=O)CSc2nnc(-c3cccs3)o2)cc1	x	6.5%	0.5%	4.0%
O=C(Nc1nnc(S(=O)(=O)N2CCCCC2)s1)c1cccc(Br)c1	-2.1	3.2%	-8.2%	25.9µM*
Cn1c(SCC(=O)N/N=C/c2cc([N+](=O)[O-])ccc2O)nnc1-c1ccccc1	1.2	-0.9%	-2.9%	-25.6%
Cc1ccccc1/C=C1\Oc2ccccc2C1=O	-0.1	12.6µM*	-5.3%	6.6%
COc1ccc(C2c3ccccc3Oc3ncn(CCN4CCOCC4)c(=N)c32)cc1OC (configuration not stated)	x	x	0.1%	u
Cc1cc(OCC(=O)Nc2cc(S(=O)(=O)N3CCOCC3)ccc2N2CCCC2)ccc1C(C)C	-4.5	-1.4%	-21.5%	16.4µM*
Cc1ccc(OCCSc2nc3ccccc3n2CC(=O)N2CCOCC2)cc1	x	3.2%	-0.4%	18.4µM*
O=C(Nc1ccc2nc(SCC(=O)N3CCCC3)sc2c1)c1cccc(F)c1	x	3.8%	u	u
